# Laboratory results published in PubChem BioAssay (NCI).
# The panel holds about 83,000 compounds, 20% with a hit somewhere; the sample as a whole holds those more often.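 For each line, cells grew in 96-well plates with the test compound present at a single concentration for 48 hours.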 A number with no mark means an inactive call. Activity calls are given as the source filed them.
# Test system: A498 renal
# Test: NCI-60 one-dose screen, 48 h (100 = growth as untreated, 0 = no growth, -100 = all killed)
# Conditions: 10 µM
# Description: Growth inhibition of the A498 human tumor cell line is measured as a screen for anti-cancer activity. Cells are grown in 96 well plates and exposed to the test compound for 48 hours. Compounds are tested at a single concentration, which is 10^-5 M for most compounds. The reported endpoint is percent growth (GI% or GIPRCNT), where numbers from 0 - 100% represent growth inhibition, and numbers from -100% - 0 represent cell death. For example, a value of 40 represents 60% growth inhibition. A value of 0 means no net growth occurred over the course of the experiment. A value of -40 indicates 40% of cells at the beginning of the experiment died by the end of the experiment. A value of -100 means all cells are dead at the end of the experiment.
# NCI-60 Human Tumor Cell Lines Screen was performed using the standard one-dose NCI protocol, which is described in more detail at https://dtp.cancer.gov/discovery_development/nci-60/default.htm.
# Compounds with GIPRCNT values below 10 were considered active. Activity score was based on GIPRCNT using the following formula: […]
# Score is 0 for GIPRCNT values of 100 or above, 50 for GIPRCNT values of 0, and 100 for GIPRCNT values of -100.
row,SMILES,growth
1,O=C1Nc2cc(-c3ccc(NC(=O)c4cccc([N+](=O)[O-])c4)cc3)ccc2/C1=C/c1ccc[nH]1,149%
2,COc1cc(/C=C/C(=O)c2ccc(NC(=O)CSc3nnc(-c4c[nH]c5ccccc45)n3-c3ccccc3)cc2)cc(OC)c1OC,138%
3,Nc1nc(Nc2ccc(Cl)cc2)nn1Cc1cccc(Br)c1,-1.15% (active)
4,CN1CCc2c(sc3ncnc(N/N=C/c4cn(-c5ccccc5)nc4-c4ccc(Br)cc4)c23)C1,94.8%
5,O=c1[nH][nH]c(Nc2ccccc2)c1N=Nc1ccc(F)cc1,110%
6,COc1ccc2[nH]c(O)c(N=NC(=O)c3cc(-c4ccc(C)cc4)nc4ccccc34)c2c1,126%
7,O=C(NO)c1ccc(Cn2ccc3c(Nc4ccccc4)ncnc32)cc1,-14.2% (active)
8,COc1ccc(-c2nc(Nc3ccccc3S(N)(=O)=O)c3ccccc3n2)cc1,92%
9,CC1=C(C(=O)OC(C)C)C(c2ccc(O)cc2)NC(=S)N1 (stereo not given),138%
10,O=C(CNc1nc(-c2ccccc2)cs1)Nc1ccc([N+](=O)[O-])cc1Cl,55%
11,CCCn1c(O)c(N=Nc2nc(-c3cc4ccccc4oc3=O)cs2)c2cc(Br)ccc21,130%
12,O=C(CNc1nc(-c2ccccc2)cs1)Nc1cccc(Cl)c1,66.5%
13,COc1ccc2[nH]c(O)c(N=NC(=O)COc3ccc(NC(=O)Nc4ccc(Cl)c(Cl)c4)cc3)c2c1,-1.89% (active)
14,O=C(Nc1cc(Cl)cc(Cl)c1)Nc1cc(Cl)cc(Cl)c1,-18.3% (active)
15,C/C(=C\c1ccc(O)cc1O)c1ccc2ccc(O)cc2[o+]1,147%
16,N#Cc1c(NC(=O)c2cccc(C(F)(F)F)c2)sc2c1CCC(O)=C2,69%
17,O=C(c1ccc(Cl)cc1)C1[C@H](c2ccccc2Br)[C@@H](c2ccccc2)NC12C(=O)Nc1ccc(Br)cc12 (stereo not given in full),74.5%
18,COc1cnc2c(c1)C(=O)c1c-2n(CCCNCCO)c(=O)c2cc(OC)c(OC)cc12,101%
19,CCN1CCN(c2ccc(NC(=O)Nc3ccc4c(c3F)CCN4c3ccnc(C(=O)NC)c3)cc2C(F)(F)F)CC1,142%
20,CN1CCN(Cc2ccc(NC(=O)c3cncc(C#Cc4cnc5ccc(N[C@H]6CCOC6)nn45)c3)cc2C(F)(F)F)CC1,-94.7% (active)

row,SMILES,growth
1,Cc1ccc(/C=C/C(=O)c2ccc(NC(=O)CSc3nnc(-c4c[nH]c5ccccc45)n3-c3ccccc3)cc2)c(C)c1,106%
2,Clc1ccc(/C=N/Nc2ncnc3sc4c(c23)CCN(Cc2ccccc2)C4)cc1,-32.2% (active)
3,Cc1cc(=O)oc2cc(OCCCCOc3ccc(/C=C/C(=O)Nc4cccc(Cl)c4)cc3)ccc12,80.7%
4,O=C1Nc2cc(Cl)ccc2/C1=C/c1ccc(OCc2ccc(Br)cc2F)cc1,-46.4% (active)
5,COc1ccc(-c2cc(C(=O)N=Nc3c(O)[nH]c4ccc(F)cc34)c3ccccc3n2)cc1,128%
6,CN1C(=O)N(C)C2SC(N/N=C/c3ccc(F)cc3)=NC21 (stereo not given),57.6%
7,Cn1cc(-c2cc(N)n3nc(-c4c[nH]c5ccc(Br)cc45)cc3n2)c2cccnc21,-85.9% (active)
8,COc1cc(/C=C/C(=O)c2ccc(C(F)(F)F)cc2)ccc1Oc1nc(Nc2ccc(F)cc2)nc(N(C)C)n1,94.4%
9,CC(=O)C1=C(C)NC(SCC(=O)Nc2ccc(S(=O)(=O)Nc3cc(C)on3)cc2)=NC1c1ccccc1 (stereo not given),109%
10,O=C(Nc1nc2ccc([N+](=O)[O-])cc2s1)Nc1cc(Cl)ccc1I,-16.8% (active)
11,CC[C@]12C=CCN3CC[C@@]4(c5cc(C#CCNc6ccc(C)c(Nc7nccc(-c8cccnc8)n7)c6)c(OC)cc5N(C)[C@H]4[C@@](O)(C(=O)OC)[C@@H]1OC(C)=O)C32 (stereo not given in full),68.1%
12,C=C(C)[C@@H]1CC[C@]2(COP(=O)(OCC)OCC)CC[C@]3(C)[C@H](CC[C@@H]4[C@@](C)(CCCN)[C@H](C(=C)C)CC[C@]43C)[C@@H]12,61.1%
13,S=c1nc(-c2ccccc2)cc(-c2cc3ccccc3nc2Cl)[nH]1,126%
14,CC(C)(C)Nc1nc2cc(Cl)c(Cl)cc2nc1S(C)(=O)=O,142%
15,Cc1ccc(-c2nc(Nc3ccccc3C(=O)O)c3ccccc3n2)cc1,21.6%
16,CN(CCO)c1oc(-c2ccccc2)nc1[P+](c1ccccc1)(c1ccccc1)c1ccccc1,-7.19% (active)
17,COc1ccc2[nH]c(=O)c(CSc3nccc(-c4ccc(Cl)cc4)n3)cc2c1,45.5%
18,COc1cccc(COc2ccc(/C=C3\Oc4cc(O)ccc4C3=O)cc2)c1,131%
19,N#Cc1c(-c2ccc(F)cc2)nc(SCc2ccc(F)cc2)nc1N1CCOCC1,71.9%
20,O=C(CSc1ccc(-c2ccc(Cl)cc2)nn1)Nc1ccc(Cl)c(C(F)(F)F)c1,89.9%
